An excerpt weighted towards active compounds, which were near 3% of everything screened.
PAFAH1B3 FP inh – PAFAH1B3 enzyme inhibitors, primary screen, biochemical, fluorescence polarization, human. recombinant PAFAH1B3, FP-rhodamine probe. 340,000 compounds, 0.28% hits. inhibition, % at 3.39 µM. Platelet-activating factor acetylhydrolase IB subunit alpha1 (Homo sapiens), Q15102;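 active = inhibition above the screen-wide average of all tested compounds plus 3 SD, cut at about 25% in these data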
PAFAH2 inh – PAFAH2 enzyme inhibitors, primary screen, biochemical, fluorescence polarization, human; Platelet-activating factor acetylhydrolase 2, cytoplasmic (Homo sapiens), Q99487; AID 492956, 2010; recombinant PAFAH2, FP-rhodamine activity probe; 340,000 compounds, 0.99% hits; inhibition, % at 3.39 µM;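 active = inhibition above the mean over all tested compounds plus 3 SD, cut at about 30% in these data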;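 also: inhibitors block probe labeling of enzyme so polarization drops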
DAGLB inh – DAGLB lipase inhibitors, primary screen, biochemical, fluorescence, HTS. Diacylglycerol lipase-beta (Homo sapiens), Q8NCG7. HEK293T DAGLB membrane lysate, EnzChek fluorogenic substrate. inhibition, % at 5.17 µM. 340,000 compounds, 0.059% hits. AID 504411, 2011; in the data active = inhibition above about 34%
pPAFAH FP inh – pPAFAH enzyme inhibitors, primary screen, biochemical, fluorescence polarization, human; Platelet-activating factor acetylhydrolase (Homo sapiens), Q13093; recombinant pPAFAH, FP-rhodamine probe fluorescence polarization; inhibition, % at 3.39 µM; 330,000 compounds, 1.5% hits; AID 463082, 2010;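 active = inhibition above the mean inhibition across the screen plus 3 SD, cut at about 25% in these data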;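 also: inhibitors block binding of the rhodamine activity-based probe so polarization drops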
ATG4B inhibitor – ATG4B protease inhibitors, primary screen, biochemical, fluorescence, uHTS. Cysteine protease ATG4B (Homo sapiens), Q9Y4P1. ATG4B cleavage of LC3-PLA2, NBD-HPC fluorescence, 1 h. inhibition, % at 8.33 µM. 340,000 compounds, 0.51% hits. AID 504462, 2011; in the data active = inhibition above about 40%
Target sequence (Q9Y4P1 whole entry, looked up): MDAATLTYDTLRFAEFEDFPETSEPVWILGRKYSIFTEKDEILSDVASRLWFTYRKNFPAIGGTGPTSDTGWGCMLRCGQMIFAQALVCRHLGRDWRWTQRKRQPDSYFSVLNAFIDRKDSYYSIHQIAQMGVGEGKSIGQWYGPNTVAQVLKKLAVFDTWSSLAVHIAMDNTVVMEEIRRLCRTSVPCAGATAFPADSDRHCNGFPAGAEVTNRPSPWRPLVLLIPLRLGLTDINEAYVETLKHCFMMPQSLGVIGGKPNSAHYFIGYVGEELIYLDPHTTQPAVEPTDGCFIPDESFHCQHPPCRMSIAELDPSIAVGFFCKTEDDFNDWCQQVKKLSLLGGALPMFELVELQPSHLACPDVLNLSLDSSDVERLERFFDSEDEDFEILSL
PAFAH1B2 FP inh – PAFAH1B2 enzyme inhibitors, primary screen, biochemical, fluorescence polarization, human | recombinant PAFAH1B2, FP-rhodamine activity probe | 340,000 compounds, 1.2% hits | AID 492953, 2010 | Platelet-activating factor acetylhydrolase IB subunit alpha2 (Homo sapiens), P68402 | inhibition, % at 3.39 µM;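 active = inhibition above the mean of all tested compounds plus 3 SD, cut at about 24% in these data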
Target sequence (P68402 whole entry, looked up): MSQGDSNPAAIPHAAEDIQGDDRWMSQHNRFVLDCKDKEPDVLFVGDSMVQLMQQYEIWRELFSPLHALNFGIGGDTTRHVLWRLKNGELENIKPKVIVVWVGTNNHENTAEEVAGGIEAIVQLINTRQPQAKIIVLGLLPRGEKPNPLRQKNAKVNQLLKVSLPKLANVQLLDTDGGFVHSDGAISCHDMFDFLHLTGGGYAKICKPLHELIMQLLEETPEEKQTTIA
Numbers stand for hits; i = inactive; nt = no result given.

SMILES	PAFAH1B3 FP inh	PAFAH2 inh	DAGLB inh	pPAFAH FP inh	ATG4B inhibitor	PAFAH1B2 FP inh
O=C(Nc1ccccc1C(F)(F)F)c1cc(S(=O)(=O)N2CCC3(CC2)OCCO3)ccc1F	i	i	i	i	i	24
Cc1ccccc1Nc1nc(N)nc(COC(=O)CCNS(=O)(=O)c2ccccc2)n1	i	i	i	28	i	i
C=CCSc1nnc(CCc2ccccc2)n1N	i	i	i	nt	i	i
O=c1oc(-c2ccc(O)c(O)c2)cc2cccc(O)c12	i	i	i	25	i	i
Cc1sc2nc(CSc3ccccc3)nc(NCCN(C)C)c2c1C	i	i	i	i	i	i
S=c1[nH]nc(CCSCc2ccccc2)n1-c1ccccc1	i	i	i	i	i	28
O=C(Nc1ccccc1C(=O)O)c1cccc(NC(=O)c2ccccc2Br)c1	i	i	i	i	i	i
O=C(N/N=C/c1ccc([N+](=O)[O-])o1)c1ccccc1NS(=O)(=O)c1cccs1	i	i	i	33.9	i	i
CC(C)c1ccccc1NC(=O)CN1C(=O)c2ccccc2C1=O	i	i	i	i	i	i
CCNS(=O)(=O)c1cc(OC)c(Cl)cc1OC	i	i	i	i	i	i
COC(=O)c1oc2ccc(Br)cc2c1-n1cccc1	i	i	i	i	i	i
CC(C)=CCC/C(C)=C/CNC(=O)C[C@H]1C[C@H](C(=O)N(C(C)C)C(C)C)[C@@]2(C)c3[nH]c4cc(-c5ccco5)ccc4c3CCN2C1=O	i	i	i	27	i	i
CC(C)C[C@@H](CN)NC(=O)c1nc[nH]c1C(=O)N[C@@H](CC(C)C)C(=O)CNC[C@H](C)NC(=O)c1nc[nH]c1C(=O)N[C@@H](CC(C)C)C(=O)O	i	i	i	nt	nt	i
CCCOc1cccc(C(=O)NCCNC(=O)c2cnccn2)c1	i	i	i	i	i	i
CCC(=O)OC1(C)C(=O)C=C2C=C(CCCC(=O)OC)OC=C2C1=O (stereo not drawn)	i	i	i	i	i	i
Cn1c(NCCN2CCOCC2)nc2c1c(=O)n(Cc1cccc(Cl)c1)c(=O)n2C	i	i	i	i	i	28
CCOC1=C/C(=C/c2c(N)n3nc(-c4ccccc4)sc3nc2=O)C=CC1=O	nt	nt	nt	nt	i	nt
CCOC(=O)c1ccc(NC(=S)N(CCN2CCCCCC2)Cc2cccs2)cc1	i	i	i	i	i	i
O=C(O)c1ccc(N2C(=O)/C(=C/C=C/c3ccccc3)SC2=S)cc1	i	i	i	i	i	i
O=C(O)c1oc2ccccc2c1CSc1ccc(Cl)cc1	i	i	i	i	i	29
Cc1noc(C)c1NC(=O)N(C)C[C@H]1Oc2c(NC(=O)C3CCCCC3)cccc2C(=O)N([C@H](C)CO)C[C@@H]1C	i	i	i	i	i	i
CC1CCCCC1NC(=O)COC(=O)c1ccc2ccccc2n1 (stereo not drawn)	i	i	i	27	i	i
Cc1ccc(NS(=O)(=O)c2cccc(C(=O)Nc3cc(C)on3)c2)cc1	i	i	i	33	i	i
CC(C)C1Nc2c(O)cc(Cl)c([N+](=O)[O-])c2C2C=CCC21 (stereo not drawn)	i	i	i	nt	i	42
O=C(CSc1ncn[nH]1)NCCOc1ccccc1	i	i	i	i	i	i
SMILES	PAFAH1B3 FP inh	PAFAH2 inh	DAGLB inh	pPAFAH FP inh	ATG4B inhibitor	PAFAH1B2 FP inh
O=C(COc1ccccc1/C=C\c1nc(O)c([N+](=O)[O-])c(=O)[nH]1)Nc1ccccc1	i	i	i	nt	i	i
CC(=O)c1cccc(NC(=O)CSc2ncc(C(=O)Nc3ccccc3)c(=O)n2C)c1	i	i	i	30.9	i	i
C=CCn1c(SCc2nc3sc(C(=O)O)c(C)c3c(=O)[nH]2)nnc1-c1ccc(C(C)(C)C)cc1	i	i	i	26.1	i	i
CC(=O)NS(=O)(=O)c1ccc(NC(=O)CC23CC4CC(CC(Br)(C4)C2)C3)cc1	i	i	i	i	i	25
CCN(CC)c1ccc(/C=N/NC(=O)c2ccco2)c(O)c1	i	i	i	i	i	i
CC[C@]12c3[nH]c4ccc(Cl)cc4c3CCN1C(=O)[C@@H](CC(=O)NC/C=C(\C)CCC=C(C)C)C[C@@H]2C(=O)N1CCN(C(=O)c2ccco2)CC1	i	i	i	i	i	i
O=C(O)COc1ccccc1-c1ccccc1	i	i	i	i	i	i
CC(C)(C)c1ccc(C2=CC(c3ccccc3F)n3ncnc3N2)cc1 (stereo not drawn)	i	i	i	i	i	48.1
CCOC(=O)CCCCC(=O)c1[nH]c(=O)[nH]c1CSc1nc2ccccc2[nH]1	i	i	i	i	i	25
O=C(O)c1cccc(-c2ccc(/C=c3/sc4nc5ccccc5n4c3=O)o2)c1	26.0	i	i	26.2	i	i
O=C(Nc1ccc(S(=O)(=O)Nc2nccs2)cc1)c1cc(-c2ccccc2Cl)nc2ccccc12	i	i	i	25	i	i
Cc1ccc(O)c(CP(=O)(c2ccccc2)c2ccccc2)c1	i	i	i	i	i	i
C=CCn1c(SCC(=O)c2ccc(O)c(O)c2)nnc1-c1ccccc1OC	i	i	i	27.1	i	i
O=C(NCCc1ccc(Cl)cc1)c1ccc2ccccc2n1	i	i	i	i	i	25
CCCC(C)NC(=O)COC(=O)c1cc(Br)c(Br)s1 (stereo not drawn)	i	i	i	i	i	i
CCOc1ccc2nc(SCC(=O)NCc3ccco3)sc2c1	i	i	i	i	i	i
CC(C)(C)c1ccc(S(=O)(=O)CC(O)CSc2nc3c(cc2C#N)CCCC3)cc1 (stereo not drawn)	i	i	i	i	i	i
O=C1CN(C(=O)c2ccc(Cl)c([N+](=O)[O-])c2)c2ccccc2N1	i	i	i	nt	i	i
COc1cc(/C=N/Nc2nc(C)nc3c2cnn3-c2ccccc2)ccc1O	i	i	i	nt	i	28
CCOC(=O)c1sc(N=NC2=C(O)CCCC2=O)c(C(=O)OCC)c1C	i	i	i	28	i	i
Cc1cc(C)c(NC(=O)COC(=O)c2ccc([N+](=O)[O-])s2)c(C)c1	i	i	i	i	i	i
Cc1ccc(N(CN2C(=O)c3ccccc3C2=O)C(=O)c2ccc([N+](=O)[O-])cc2[N+](=O)[O-])cc1	i	i	i	i	i	i
O=C1c2ccccc2-c2onc3ccc(N4CCCC4)c1c23	74	88	i	nt	i	77
